Screens as filed in PubChem BioAssay.
ELG1 DNA repair: qHTS screen for small molecules that inhibit ELG1-dependent DNA repair in human embryonic kidney (HEK293T) cells expressing luciferase-tagged ELG1; HEK293T ELG1-luciferase reporter, luminescence, 16 h; DNA damage induced by 5-fluorouridine; Potency, µM (top dose mostly 46.1 µM), inactives show at the top dose activity change, negative = inhibition, actives largely listed as inhibitors; actives 2.3% (n = 330,000); AID 504467, 2011; also: potency is read from the fitted curve at half-maximal effect; % is scaled to controls: 0 for no effect and ±100 for the full control effect; nearly all actives have a fitted effect of over 55% in size
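Luminescence from the luciferase reporter, measured 30 min after ONE-Glo reagent at room temperature, was the read-out. Beforehand, 2,000 cells per well were exposed for 16 hr at 37 °C to 5-fluorouridine together with compound or vehicle.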
Nrf2 activator: qHTS of Nrf2 Activators; AREc32 ARE-luciferase reporter (MCF7-derived line), luminescence, 24 h; Potency, µM (titrated, usually from 46.1 µM), for the others: at the top dose activation, usual class: activators; actives 0.31% (n = 410,000); AID 624171, 2012; also: potency is read from the fitted curve at half-maximal effect; % of control where 0% means no effect; nearly all actives have a fitted effect of over 65% in size
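ARE-driven firefly luciferase activity in AREc32 cells measured after a 24 hr compound exposure at 37 deg C, using Steady-Glo reagent and a 30 min room-temperature hold.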
IL-2 act: qHTS of IL-2 Activators. activation, % (series mostly up to about 46 µM). actives 0.065% (n = 360,000). IL-2 activation reporter assay, cell-based qHTS; stimulated with anti-CD3/CD4/CD28 beads; in transgenic mouse T cells; in the data active = activation above about 50%; inconclusive = mostly about 30% to 49%; also: 0% is about no effect
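Unstimulated transgenic mouse T cells preincubated 60 min with compound, then stimulated with anti-CD3/anti-CD4-coated beads plus anti-CD28 for 18 h at 37 degrees C. IL-2 response read as EGFP and DsRed fluorescence by plate cytometry.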
BRCA1 expr act: qHTS Assay to Identify Small Molecule Activators of BRCA1 Expression; MCF7-BRCA1-FFLuc reporter, luminescence, 48 h; response scale: scaled: vehicle 0%, 10 µM genistein 100%; Potency, µM (highest dose often 46.1 µM), for the others: at the top dose activation, usual class: activators; actives 1.1% (n = 380,000); AID 624202, 2012; also: potency is read from the fitted curve at half-maximal effect; nearly all actives have a fitted effect of over 80% in size
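MCF7-BRCA1-FFLuc cells, 2000/well in phenol-red-free MEM, attached 2 h then treated 48 h at 37 C. Luciferase luminescence read 15 min after reagent; normalized to genistein maximum activation (10microM) and DMSO, concentration-response fitted.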
An asterisk follows results filed as active; [ ] = dose if it differs, or a comment. Hits are enriched below; roughly 3.1% of the tested compounds scored in any of these assays. Unless noted, calls follow the shape of the dose curve; as a rule, active = well fitted curve in the direction sought with a large enough effect; inconclusive = small, poorly fitted or top-dose-only effect, or another doubt; inactive = no such curve, though single readings can be large; an effect the other way counts as inactive or inconclusive.

For O=C(N/N=C/c1ccc(N2CCOCC2)cc1)c1ccccc1OCCOc1ccccc1 the results were ELG1 DNA repair 16.4µM*, Nrf2 activator 2.1%, IL-2 act -1.0 and BRCA1 expr act -56.4%.
Screening CCc1ccccc1NC(=O)CSc1ncc2c(n1)-c1ccccc1N(Cc1ccc(C)cc1)S2(=O)=O returned Nrf2 activator -0.7%.
FC(F)(F)c1cccc(N2CCN(C(=S)NCC3CCCO3)CC2)c1 (configuration not stated) was read as ELG1 DNA repair 20.6µM*, Nrf2 activator 3.2%, IL-2 act 1.4 and BRCA1 expr act -17.2%.
For Cc1nc2ccccc2c(=O)n1-c1ccc(NC(=O)C(F)(F)F)cc1 the results were Nrf2 activator -1.1% and BRCA1 expr act 0.0%.
`CC(=Nc1ccc(Br)cc1)c1sc2ccccc2c1O` gave ELG1 DNA repair inconclusive, Nrf2 activator 17.6%, IL-2 act -0.1 and BRCA1 expr act 3.98µM*.
For O=C(N/N=C/c1ccc2c(c1)OCO2)c1ccc(NC(=O)c2ccccc2Cl)cc1 the results were ELG1 DNA repair 13µM*, Nrf2 activator 2.3%, IL-2 act -1.8 and BRCA1 expr act -20.9%.
`CC(C)(C)S(=O)(=O)c1cnc(-c2ccccn2)nc1N` gave ELG1 DNA repair inconclusive, Nrf2 activator 1.6%, IL-2 act 0.5 and BRCA1 expr act 49.0%.
`S=C1SCN(Cc2cccnc2)CN1Cc1cccnc1` gave ELG1 DNA repair 23.1µM*, Nrf2 activator inconclusive, IL-2 act -6.3 and BRCA1 expr act -73.4%.
For O=C(NC(=S)Nc1ccc2c(c1)OCCO2)c1cccc(Br)c1 the results were ELG1 DNA repair inconclusive, Nrf2 activator 5.1%[9.22 µM], IL-2 act 0.0 and BRCA1 expr act 3.98µM*.
For C=CCNC(=O)c1oc2ccc(S(=O)(=O)N3CCCCC3)cc2c1C the results were ELG1 DNA repair -13.9%, Nrf2 activator 0.2%, IL-2 act -2.1 and BRCA1 expr act -15.2%.
Screening Cc1ccc(C)c(OCc2cc(C(=O)N3CCN(c4ccccc4)CC3)no2)c1 returned ELG1 DNA repair inconclusive, Nrf2 activator 0.5%, IL-2 act -2.2 and BRCA1 expr act 7.08µM*.
For CC(C)(C)c1ccc(C(=O)N2CC(=O)Nc3ccc(F)cc3C2c2ccc(F)cc2)cc1 (configuration not stated) the results were Nrf2 activator 0.0%.
`COc1ccc(-c2n[nH]c(C)c2-c2ccc(Cl)cc2)c(O)c1OC` gave ELG1 DNA repair 11.6µM*, Nrf2 activator -0.5%, IL-2 act -3.5 and BRCA1 expr act -31.2%.
`COc1ccc(OC)c(NC(=O)C2CCCN(S(=O)(=O)c3cccc4nsnc34)C2)c1` (configuration not stated) gave ELG1 DNA repair 20.6µM*, Nrf2 activator 0.2%, IL-2 act 0.3 and BRCA1 expr act -31.2%.
O=C(Nc1nccs1)c1ccc(NC(=O)c2ccco2)cc1 was read as ELG1 DNA repair inconclusive, Nrf2 activator 2.1%, IL-2 act 6.5 and BRCA1 expr act 5.01µM*.
O=C(NCCc1ccccc1)c1ccc([N+](=O)[O-])cc1 was read as ELG1 DNA repair inconclusive, Nrf2 activator -1.7%, IL-2 act -0.5 and BRCA1 expr act 34.6%.
For CSc1ccc(CCNC(=O)c2c(C)nn(-c3ccc(F)cc3)c2-n2cccc2)cc1 the results were Nrf2 activator -3.2% and BRCA1 expr act -43.8%.
CCOC(=O)C(C)Sc1nnc(-c2c[nH]c3ccccc23)n1C (configuration not stated) was read as ELG1 DNA repair -9.2%, Nrf2 activator -0.6%, IL-2 act 0.7 and BRCA1 expr act -2.2%.
CC(=O)Nc1ccc(N=Nc2ccccc2)cc1[N+](=O)[O-] was read as Nrf2 activator 7.94µM*, IL-2 act 1.0 and BRCA1 expr act 27.1%.
Screening COc1ccc(OC)c(-n2c(N)c(C(=O)NCC3CCCO3)c3nc4ccccc4nc32)c1 (configuration not stated) returned ELG1 DNA repair 16.4µM*, Nrf2 activator 3.2%, IL-2 act -1.6 and BRCA1 expr act -52.2%.
For Cc1csc2nc(COC(=O)c3cccc(NC(=O)c4cccc(Cl)c4)c3)cc(=O)n12 the results were Nrf2 activator 2.4%.
Screening CC1C/C(=C/c2ccncc2)C(=O)/C(=C/c2ccncc2)C1 (configuration not stated) returned ELG1 DNA repair 20.6µM*, Nrf2 activator -3.9%, IL-2 act 0.2 and BRCA1 expr act -75.2%.
For Cc1ccc(C)c(N2CCN(C(=O)CCc3nc(-c4ccccc4)no3)CC2)c1 the results were ELG1 DNA repair 3.6%, Nrf2 activator 0.1%, IL-2 act 0.3 and BRCA1 expr act 13.4%.
For Cc1nc2cc(-c3ccc(Br)cc3)[nH]n2c(=O)c1Cl the results were ELG1 DNA repair inconclusive, Nrf2 activator -0.2%, IL-2 act -0.1 and BRCA1 expr act 4.47µM*.
`O=C(NCc1ccco1)c1ccc2ccccc2c1` gave ELG1 DNA repair inconclusive, Nrf2 activator 21.9%, IL-2 act 0.9 and BRCA1 expr act 11.2µM*.
`O=C(CSc1ccccc1C(=O)O)c1ccccc1` gave ELG1 DNA repair inconclusive, Nrf2 activator 0.0%, IL-2 act 0.6 and BRCA1 expr act 65.6%.
Screening CCN(CCn1cccn1)C(=O)c1cc(COc2cc(C)ccc2C)on1 returned ELG1 DNA repair inconclusive, Nrf2 activator 4.3%, IL-2 act -0.4 and BRCA1 expr act 12.6µM*.
Screening CC(=O)Nc1ccc(NC(=O)c2ccc(Cl)c(S(=O)(=O)N3CCc4ccccc43)c2)cc1 returned Nrf2 activator -0.3%, IL-2 act 2.6 and BRCA1 expr act -17.9%.
For COc1ccccc1N(C)S(=O)(=O)c1ccc(C(=O)N2CCCc3ccccc32)cc1 the results were ELG1 DNA repair 14.6µM*, Nrf2 activator -0.1%, IL-2 act -0.6 and BRCA1 expr act -37.2%.
Screening COCCc1nn2c(=O)cc(COC(=O)C(c3ccccc3)c3ccccc3)nc2s1 returned Nrf2 activator 1.0%.
Screening COc1ccc(NC(=O)c2cc(-c3ccccn3)nc3ccccc23)c(OC)c1 returned ELG1 DNA repair 8.2µM*, Nrf2 activator 0.0%, IL-2 act -1.0 and BRCA1 expr act -20.6%.
For COc1cc(/C=c2\sc3n(c2=O)CCCN=3)ccc1O the results were ELG1 DNA repair inconclusive, Nrf2 activator 8.0%, IL-2 act 0.6 and BRCA1 expr act 46.8%.
`CC1CCc2nc(NC(=O)Cc3cccs3)sc2C1` (configuration not stated) gave ELG1 DNA repair inconclusive, Nrf2 activator 4.0%, IL-2 act -0.1 and BRCA1 expr act 5.62µM*.
C[C@@H]1CN(C(=O)c2cc(COc3cccc(C(F)(F)F)c3)on2)C[C@H](C)O1 was read as ELG1 DNA repair 14.6µM*, Nrf2 activator 4.5%, IL-2 act -2.9 and BRCA1 expr act inconclusive.
